Hits are enriched below; roughly 6.3% of the tested compounds scored in any of these assays.
Fluor 339 460 = intrinsic fluorescence of library compounds, ex339/em460 – biochemical, MLSMR library, data from DPM-DC assay, artefact control, profiling panel. compound autofluorescence, ex339/em460 nm, NADH buffer; stronger effect = higher value; 1 = no-compound wells, NADH background. fluorescence fold increase at 10 µM. actives 5.5% (n = 65,000). AID 709;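 active = at 10 µM, mean starting fluorescence two-fold or more over control wells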;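 also: signal is the first read of a kinetic run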
MK inhibit = inhibitors of Streptococcus pneumoniae mevalonate kinase. purified MK, PK/LDH-coupled NADH absorbance 340 nm. inhibition, % at 10 µM. actives 0.48% (n = 65,000);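 active = ranked among the strongest by inhibition in the single 10 µM screen, a fixed top-ranked set picked for dose follow-up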
NADH enzymes = inhibitors of enzymes used to reach an NAD/NADH endpoint; AID 774; IC50, µM (doses to about 10 µM); actives 0.02% (n = 65,000); coupled PK/LDH NADH assays, four targets;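 active = single-dose screening hits from any of four coupled enzyme assays that gave an IC50 when retested across doses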;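 also: the DPM-DC format reads NADH fluorescence rather than 340 nm absorbance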
Abs 340nm = absorbance at 340 nm. AID 708. 65,000 tested, under 10 active. compound absorbance at 340 nm, fold over control. fold change at 10 µM;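 active = at 10 µM dose, initial 340 nm absorbance at least 2 fold that of control wells; inactive = change under 2 fold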;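 also: initial absorbance extrapolated from kinetic A340 decline of NADH oxidation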
DPM-DC inhibit = blocks S. pneumoniae diphosphomevalonate decarboxylase; calls only at 10 µM; purified DPM-DC, PK/LDH coupled NADH fluorescence; actives 0.49% (n = 65,000);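 active = the 320 compounds with the highest percent inhibition in the single-dose primary screen, excluding strongly autofluorescent ones, cut at about 32% in these data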;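 also: kinetic rate of NADH fluorescence loss reporting ADP formed by the decarboxylase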
PMK inhibit = inhibitors of Streptococcus pneumoniae phosphomevalonate kinase | actives 0.49% (n = 65,000) | purified PMK, PK/LDH-coupled NADH absorbance 340 nm | inhibition, % at 10 µM | AID 539;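 active = top-ranked compounds by inhibition in the single 10 µM screen, taking a fixed number of the strongest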
A number is an active result; 0 = inactive; - = not tested or not shown; + = active, no number; [ ] = dose if it differs, or a comment.

SMILES	Fluor 339 460	MK inhibit	NADH enzymes	Abs 340nm	DPM-DC inhibit	PMK inhibit
COC(=O)c1cnn2c(C)c(Cc3cccc(F)c3)c(C)nc12	2.1	0	0	0	-	0
COCCCNC(=O)c1c(N)n(/N=C/c2cccs2)c2nc3ccccc3nc12	2.34	0	0	0	-	0
Cc1ccc(NC(=O)c2cc(NC(=O)c3ccco3)ccc2N2CCCCC2)cc1	2.1	0	0	0	-	0
Cc1ccc(C)c(NC(=O)CSc2nnc(-c3ccccc3)n2N)c1	0	0	0	0	0	0
Cc1ccc(S(=O)(=O)c2cc3c(=O)n4ccccc4nc3n(Cc3ccco3)c2=N)cc1	3.63	0	0	0	-	0
Cc1ccc2c(N)c(C)ccc2c1	3.7	0	0	0	-	0
C=CCn1c(N)c(C(=O)OCCC)c2nc3ccccc3nc21	3.6	0	0	0	-	0
COc1ccc2[nH]c(=O)c(CN(C(=O)NC3CCCCC3)C3CCCCC3)cc2c1	2.8	0	0	0	0	0
COC(=O)c1cc(Br)c(=O)n(Cc2ccc3c(c2)OCO3)c1	0	0	0	0	0	0
Cn1c(=O)c2c(nc(NCCO)n2CCc2ccccc2)n(C)c1=O	0	0	0	0	0	0
Cc1nn(-c2ccc(F)cc2)c2c1cc(C#N)c1nc3ccccc3n12	2.48	0	0	0	-	0
COc1ccccc1-c1c(C)c(C)nc(N)c1C#N	2.4	0	0	0	0	0
CCOC(=O)N1CCC(NC(=O)c2ccc3c(c2)N(CC)CCS3)CC1	2.4	0	0	0	-	0
O=C(c1cc2nc(-c3ccccc3)cc(-c3ccccc3)n2n1)N1CCN(C(=O)c2ccco2)CC1	3.67	0	0	0	-	0
O=C1NC2(CCCCC2)Oc2ccccc21	0	0	0	0	0	0
CCN(CC)c1nc(N)c2c(N)n(-c3ccccc3C)c(=S)c(C#N)c2c1C#N	0	0	0	0	0	0
COCCn1c(C)cc2c(c1=O)C(c1ccccc1F)C(C#N)=C(N)O2 (configuration not stated)	0	0	0	0	0	26
CC(NC(=O)c1cccc(F)c1)C(c1cccs1)N1CCN(C)CC1 (configuration not stated)	0	0	0	0	0	0
Cc1cccc(N2CCCn3c2nc2c3c(=O)n(CCN3CCOCC3)c(=O)n2C)c1	0	0	0	0	0	0
COc1ccc2[nH]c(=O)c(CN(CCN3CCCC3)C(=O)Nc3ccccc3Cl)cc2c1	3.2	0	0	0	0	0
O=C(Nc1ccc2c(c1)OCCO2)C1CCN(C(=O)c2ccc(F)cc2)CC1	0	0	0	0	0	0
COc1nc(-c2ccccc2)ccc1-c1noc(C)n1	0	0	0	0	0	0
CCOC(=O)c1cc(CC)sc1N	0	0	0	0	0	0
COCC(C)n1c(SCC(=O)NC(=O)Nc2ccc3c(c2)OCCO3)nc2ccccc2c1=O (configuration not stated)	0	0	0	0	0	0
Cc1ccc2c(c1)NCCO2	0	0	0	0	0	0
SMILES	Fluor 339 460	MK inhibit	NADH enzymes	Abs 340nm	DPM-DC inhibit	PMK inhibit
Cn1cnnc1SCc1ccc(C(=O)n2ncc(C#N)c2N)cc1	0	0	0	0	0	0
COCC(=O)Nc1nc2n(n1)C(c1ccc(Cl)cc1)CC(c1ccc(OC)cc1)N2 (configuration not stated)	2.52	0	0	0	0	0
CCOC(=O)N1CCC(NC(=O)c2cc3cc4cc(OC)ccc4nc3o2)CC1	5.1	0	0	0	-	0
CN(c1ccccc1C(N)=O)S(=O)(=O)c1ccccc1	0	0	0	0	0	0
COc1ccc(C(=O)Nc2ccc(N3CCN(c4ccc(OC)cc4)CC3)c(C#N)c2)cc1	5.1	0	0	0	-	0
CCOc1ccc(-c2nnc(NC(=O)c3ccc(OCC(C)C)c(OC)c3)o2)cc1	4.9	0	0	0	-	0
COc1ccc(-c2nnc3sc(-c4ccco4)nn23)cc1OC	0	0	0	0	0	0
O=C(Nc1ccc(F)cc1F)c1ccco1	0	0	0	0	0	0
COc1ccc(NC(=O)c2ccco2)cc1NC(=O)c1ccc(Br)o1	0	0	0	0	0	0
Cc1cccc(N2CCN(c3nc4ccc(Cl)cc4n4cnnc34)CC2)c1C	2.1	0	0	0	-	0
C=CCNc1ncnc2c1[nH]c1ccc(C)cc12	4	0	0	0	-	0
C=CCn1c(Cc2csc(N)n2)nnc1SCc1ccc(C(=O)OC)cc1	0	0	0	0	0	0
O=C(OCC#CCSc1nnc(-c2ccccc2)o1)c1cccs1	0	0	0	0	0	0
COC(=O)c1[nH]c2ccc(C)cc2c1NC(=O)CCN1CCN(C2CCCCC2)CC1	2.9	0	0	0	0	0
COc1ccc(N2CCN(C(=O)c3cn(C)c(=O)c4c3c3ccccc3n4C)CC2)cc1	0	0	0	0	0	0
CCOC(=O)c1cc2c(C(F)(F)F)cc(-c3cccnc3)nc2o1	0	0	0	0	0	0
NC(=O)C1CCN(C(=O)C2CCN(S(=O)(=O)c3ccccc3)CC2)CC1	0	0	0	0	0	0
CC(=O)c1cc2c(cc1NC(=O)c1ccc(-n3nc(C)cc3C)cc1)OCO2	2.1	0	0	0	-	0
COCCNC(=O)CSc1nc2cc(OC)c(OC)cc2c(=O)n1CCC1=CCCCC1	0	0	0	0	0	0
Cc1n[nH]c(C)c1S(=O)(=O)N1CCCC(C(=O)NC2CCCCC2)C1 (configuration not stated)	0	0	0	0	0	0
COC(=O)c1[nH]c2cccc(OC)c2c1NC(=O)CCN1CCN(c2ccccc2F)CC1	3.1	0	0	0	0	0
CC(C)Cn1cc(C(=O)N2CCOCC2)c2c3ccccc3n(C)c2c1=O	2.6	0	0	0	0	0
CC(=O)CC(=O)Nc1ccccc1NC(C)=O	0	0	0	0	0	0
C=CCNC(=O)c1ccccc1NC(=O)c1ccccc1	0	0	0	0	0	0
O=c1cc(NCCO)c2ccccc2o1	0	0	0	0	0	0
SMILES	Fluor 339 460	MK inhibit	NADH enzymes	Abs 340nm	DPM-DC inhibit	PMK inhibit
COC(=O)Cc1c(C)c2cc(Cl)c(OC(=O)c3ccco3)cc2oc1=O	2.1	0	0	0	-	0
O=C(Nc1ccc2nsnc2c1)c1cccs1	0	0	0	0	0	0
Nc1ccc2nc(-c3ccc(Cl)cc3)[nH]c2c1	2.1	0	0	0	-	0
COc1cc(Nc2cc(C)nc3nc(C)nn23)cc(OC)c1OC	0	0	0	0	0	0
O=C(CCNS(=O)(=O)c1cccc2nsnc12)NC1CCN(Cc2ccccc2)CC1	0	0	0	0	0	0
O=C1Nc2ccc(S(=O)(=O)NCCC3=CCCCC3)c3cccc1c23	3.6	0	0	0	-	0
Cc1oc2cc(O)ccc2c(=O)c1-c1cnn(-c2ccccc2)c1	2.5	0	0	0	-	0

Bioassay records deposited in PubChem BioAssay by SRMLSC.
